HDAC3 inhib: HDAC3 deacetylase inhibitors, primary screen, biochemical, fluorescence, cell-free homogeneous | Histone deacetylase 3 (Homo sapiens), O15379 | recombinant HDAC3, fluorogenic peptide/trypsin coupled | inhibition, % at 8.3 µM | actives 0.15% (n = 320,000) | AID 2718, 2010; in the data active = inhibition above about 26%, passing the limit was not always enough; inconclusive = no clear call, values can overlap the other calls
GRK2 inh: compounds blocking aptamer binding on GRK2 – biochemical, human GRK2, bead flow cytometry, HTS, primary screen. actives 0.59% (n = 330,000). FAM-aptamer displacement from GRK2. AID 488847, 2010. inhibition of aptamer binding, % at 10 µM;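 active = inhibition of aptamer binding above 40%, roughly 3 SD of noise, on plates passing a quality check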;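 note: median bead fluorescence of bound FAM aptamer so fluorescent compounds give negative values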
H9c2 protect: cardioprotection against H2O2-induced cell death, primary screen, uHTS, H9c2 cells, ATPLite luminescence; H9c2 cardiomyocytes, H2O2 injury protection, 2 h; protection from H2O2 cell death, % at 20 µM; actives 0.63% (n = 360,000); AID 588492, 2011;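 active = compounds giving at least 50% protection of heart cells from peroxide-induced death in the single-dose screen, raw or plate-pattern-corrected value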
Neddylation inh: inhibitors of cullin neddylation, primary screen, biochemical, TR-FRET, uHTS, NAE and Ubc12. inhibition, % at 25 µM. actives 0.58% (n = 360,000); in the data active = inhibition above about 36%
Target sequence (P61081 whole entry, looked up): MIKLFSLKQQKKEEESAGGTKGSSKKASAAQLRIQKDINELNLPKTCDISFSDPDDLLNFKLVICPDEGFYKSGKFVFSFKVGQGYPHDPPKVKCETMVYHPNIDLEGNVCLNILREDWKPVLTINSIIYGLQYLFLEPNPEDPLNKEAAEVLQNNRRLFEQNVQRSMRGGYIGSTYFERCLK
Target sequence (Q13564 whole entry, looked up): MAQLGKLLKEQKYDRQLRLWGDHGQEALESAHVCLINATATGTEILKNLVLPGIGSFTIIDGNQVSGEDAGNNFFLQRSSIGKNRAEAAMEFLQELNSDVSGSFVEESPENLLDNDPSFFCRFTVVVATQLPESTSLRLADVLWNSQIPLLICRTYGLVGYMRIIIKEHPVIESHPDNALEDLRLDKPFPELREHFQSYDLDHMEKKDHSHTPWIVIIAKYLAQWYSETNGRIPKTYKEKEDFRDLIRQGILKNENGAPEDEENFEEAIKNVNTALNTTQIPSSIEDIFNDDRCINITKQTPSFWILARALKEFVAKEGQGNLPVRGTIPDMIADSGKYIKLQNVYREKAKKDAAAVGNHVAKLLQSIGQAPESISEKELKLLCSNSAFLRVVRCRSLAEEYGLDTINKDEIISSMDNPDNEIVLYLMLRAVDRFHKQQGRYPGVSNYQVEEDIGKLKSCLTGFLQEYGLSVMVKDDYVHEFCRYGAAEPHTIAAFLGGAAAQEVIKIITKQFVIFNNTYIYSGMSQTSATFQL
GRK2 CP1: GRK2 aptamer-displacing inhibitors, retest, confirmation, biochemical, cherry pick 1, bead flow cytometry; shares compounds with GRK2 inh; aptamer displacement, % at 10 µM; bead-bound GRK2, FAM-aptamer displacement; AID 504451, 2011; actives 4% (n = 2,000);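 active = aptamer displacement above 40%, near three times the noise of non-fluorescent compounds, on plates passing quality checks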;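 note: negative values mostly reflect intrinsic compound fluorescence rather than true enhancement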
Aptamer quench SP: aptamer fluorescence quenching in GRK2 counter-screen | Carboxyfluorescein RNA aptamer on beads, flow cytometry quenching; stronger effect = lower value | shares compounds with GRK2 inh | 2,000 tested, under 10 active | fluorescence response (% of DMSO), % at 10 µM | AID 504580;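 active = compounds that quench the bead-bound fluorescent RNA probe, cutting fluorescence to under half of the solvent control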;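 note: counterscreen run without GRK2 so only probe quenching by compound is measured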
GRK2 confirm 2: GRK2 aptamer-displacing inhibitors, hit retest, confirmation, biochemical, cherry pick 2, bead flow cytometry; inhibition of aptamer binding, % at 10 µM; 360 tested, under 10 active; bead-bound GRK2, FAM-aptamer displacement; shares compounds with GRK2 inh;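 active = inhibition of aptamer binding above 40%, about triple the noise seen with nonglowing compounds, on plates passing quality control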;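 note: negative values mostly come from compounds that fluoresce themselves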
FAM quench SP: aptamer fluorescence quenching in GRK2 counter-screen. shares compounds with GRK2 inh. 360 tested, under 10 active. fluorescence response vs DMSO, % at 10 µM. carboxyfluorescein RNA aptamer beads, flow cytometry quenching; stronger effect = lower value. AID 588494;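 active = response vs DMSO under 50%, meaning signal dropped by over half, treated as fluorescence quencher; inconclusive = no clear call, values can overlap the other calls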;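 note: labelled aptamer on streptavidin beads without GRK2 as a quench counter-screen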
Each line names hits and unclear results; the compound was inactive in the other large screens (follow-up assays come after a bar, where shown). Compounds with a hit are over-represented: about 1.8% of the library has one in this group of screens.

CCCN1CCN(C(=O)c2noc3c2COc2ccc(C)cc2-3)CC1	GRK2 inh 59 (not shown: Neddylation inh) | GRK2 CP1 inactive | Aptamer quench SP inactive
CC(=O)Oc1ccc2ccc(=O)oc2c1	GRK2 inh 80.0 (not shown: Neddylation inh) | GRK2 CP1 inactive | Aptamer quench SP inactive
Cc1ccc2c(c1)c1c3n2CCN(C(=O)CN2CCN(C)CC2)C3CCC1 (stereo unspecified)	none
CCOC(=O)c1sc2nc3c(SCC(=O)O)cc(C(=O)c4ccccc4O)cn3c(=O)c2c1C	GRK2 inh 63 | GRK2 CP1 inactive | Aptamer quench SP inactive
Cc1ccc(-c2noc(C3CCCN(C(=O)c4cccc(F)c4)C3)n2)cc1 (stereo unspecified)	GRK2 inh 100 | GRK2 CP1 inactive | Aptamer quench SP inactive
CNc1snc(C)c1C(=O)OCC(=O)c1ccc(Cl)cc1	GRK2 inh 51.0 | GRK2 CP1 inactive | Aptamer quench SP inactive
C=CCNC(=O)/C(=C/c1cccc([N+](=O)[O-])c1)NC(=O)c1ccccc1	GRK2 inh 46 | GRK2 CP1 inactive | Aptamer quench SP inactive
CCOC(=O)Cc1nnc(Nc2cccc(C)c2)c2ccccc12	GRK2 inh 92 | GRK2 CP1 inactive | Aptamer quench SP inactive
Cc1noc(C)c1COc1cccc(C(=O)NCc2cccc(Cl)c2)c1	none | GRK2 CP1 inactive | Aptamer quench SP inactive
O=C(Nc1nc2c(ccc3ccccc32)s1)c1ccco1	none | GRK2 confirm 2 inactive | FAM quench SP inactive
COc1cc(/C=C/C(=O)NCC2CCCCC2)cc(OC)c1OC	GRK2 inh 63 | GRK2 CP1 inactive | Aptamer quench SP inactive
O=C(Cc1ccc(Br)cc1)OCC(=O)N1CCc2ccccc2C1	GRK2 inh 46 | GRK2 confirm 2 inactive | FAM quench SP inactive
COc1ccc(CNC(=O)c2cc(-c3ccc(OC)c(OC)c3)on2)cc1	none
Nc1c(C(=O)c2ccc(Cl)cc2)sc2c1c(=O)[nH]c(=O)n2-c1ccccc1	GRK2 inh 100.0 | GRK2 confirm 2 inactive | FAM quench SP inactive
CCCCOc1ccc(NC(=O)Nc2nnc(C)s2)cc1	none
Cc1ccc(C(=O)CCC(=O)OCc2nnc(-c3ccccc3)o2)cc1	none
Fc1ccc(CNc2cnccn2)cc1	GRK2 inh 64 (not shown: Neddylation inh) | GRK2 CP1 inactive | Aptamer quench SP inactive
COc1ccc(CCNCc2ccc(OCc3ccccc3)cc2)cc1	GRK2 inh 58 | GRK2 CP1 inactive | Aptamer quench SP inactive
O=C(COC(=O)CNC(=O)c1ccc(Cl)c([N+](=O)[O-])c1)NC(=O)c1ccccc1	none
N=C1/C(=C/c2ccc(Br)o2)C(=O)N=C2SC(CC(=O)N3CCCC3)=NN12	none
CCOC(=O)c1c(C)[nH]c(C(=O)COC(=O)COc2ccc(OC)cc2)c1C	GRK2 inh 70 | GRK2 CP1 inactive | Aptamer quench SP inactive
COc1ccc(OC)c(/C=N/NC(=O)c2ccncc2)c1	GRK2 inh 57.0 | GRK2 CP1 inactive | Aptamer quench SP inactive
CC(C)Sc1nc2c([nH]1)c(=N)ncn2Cc1ccccc1	GRK2 inh 81.0 | GRK2 CP1 inactive | Aptamer quench SP inactive
CCOC(=O)c1c(C)n2c3c(cc(C)cc13)CCC2	GRK2 inh 86.0 | GRK2 CP1 inactive | Aptamer quench SP inactive
Cc1cccc(Oc2ccc(S(=O)(=O)N3CCCCC3)cc2NC(=O)C2=COCCO2)c1	none | GRK2 CP1 inactive | Aptamer quench SP inactive
COc1cc(C2N(c3ccccn3)C(=O)C3CCCN32)cc(OC)c1OC (stereo unspecified)	GRK2 inh 59.0 | GRK2 CP1 inactive | Aptamer quench SP inactive
O=C(NCc1ccc(F)cc1)c1c2c(nc3ccccc13)CCC2	none | GRK2 confirm 2 inactive | FAM quench SP inactive
CCNC(=O)N1CCOCC1	GRK2 inh 45.0 | GRK2 CP1 inactive | Aptamer quench SP inactive
O=C(Cc1ccccc1)NCc1ccccn1	none
COc1ccccc1NC(=O)C(C)OC(=O)C1CCN(S(=O)(=O)c2ccccc2C(F)(F)F)CC1 (stereo unspecified)	none (no result: HDAC3 inhib, GRK2 inh)
CCN(CC(=O)NCc1cccs1)C(=O)c1cccc(S(=O)(=O)NC)c1	GRK2 inh 48 | GRK2 CP1 inactive | Aptamer quench SP inactive
c1ccc2sc(N3CN(CCN4CCOCC4)CN(c4nc5ccccc5s4)C3)nc2c1	none | GRK2 CP1 inactive | Aptamer quench SP inactive
Cc1[nH][nH]c(=O)c1C(c1ccc(-c2cccc(C(=O)O)c2)o1)c1c(C)[nH][nH]c1=O	GRK2 inh 42 | GRK2 confirm 2 inactive | FAM quench SP inactive
O=C(c1ccc(Cl)c(S(=O)(=O)NCc2ccccc2)c1)N1CCN(c2ccccn2)CC1	none | GRK2 CP1 inactive | Aptamer quench SP inactive
CCNc1nc(NCC)n2c(SCC(=O)Nc3ccccc3)nnc2n1	none | GRK2 confirm 2 inactive | FAM quench SP inactive
CCOC(=O)C1=C(COC(=O)c2cccc(Br)c2)NC(=O)NC1C (stereo unspecified)	none
CCOC(=O)c1c(-c2ccccc2)oc2ccc(O)c(CN3CCOCC3)c12	none
CCn1nc(C(=O)Nc2cccc(C(F)(F)F)c2)c(Cl)c1Cl	GRK2 inh 53.0 | GRK2 CP1 inactive | Aptamer quench SP inactive
Cc1[nH]c(=O)[nH]c(=O)c1S(=O)(=O)Nc1ccc(F)c(Cl)c1	GRK2 inh 47 | GRK2 CP1 inactive | Aptamer quench SP inactive
CCn1c(CNc2ccc(C)cc2)nnc1SCC(=O)NCc1ccccc1	none
COc1ccc(C(=O)O)cc1S(=O)(=O)NCCN(C)C	none (no result: HDAC3 inhib)
CN(Cc1ccccc1)c1nc(CN2CCOCC2)nc2scc(-c3ccccc3)c12	none | GRK2 CP1 inactive | Aptamer quench SP inactive
O=C(CCc1ccccc1)Nc1cccc(S(=O)(=O)N2CCOCC2)c1	HDAC3 inhib inconclusive
COc1cccc(CN2CCN(Cc3cccc(Br)c3)CC2)c1OC	GRK2 inh 55.0 | GRK2 CP1 inactive | Aptamer quench SP inactive
CCC(C)NC(=O)c1ccc(N2CC3CC(C2)c2cccc(=O)n2C3)c(NC(=O)c2c(F)cccc2F)c1 (stereo unspecified)	none (no result: HDAC3 inhib, GRK2 inh)
O=C(NCc1cccs1)c1cc(-c2ccc(O)cc2)on1	GRK2 inh 79 | GRK2 CP1 inactive | Aptamer quench SP inactive

Source: PubChem BioAssay
